Here are results for 30 compounds from PubChem BioAssay (NCATS).

Values without a mark were called inactive. For some of these results: Entries with a potency or affinity are not part of this list. Activity calls are given as the source filed them. The rule behind the calls is not given here.

The conditions of experiment [1]: Ebola virus entry assay, green fluorescence channel.
For experiment [2] the following is noted: Ebola virus entry assay, blue channel fluorescence.
The conditions of experiment [3]: Ebola virus entry assay, ratio channel.
The conditions of experiment [4]: Ebola virus entry assay, green channel fluorescence.
The conditions of experiment [5]: Ebola virus entry assay, reporter ratio channel; Channel type: primary.
The conditions of experiment [6]: Ebola virus entry assay, blue channel (ratio component).
Throughout, for efficacy: 0% is about no effect.

Consider `COc1ccc(OC(=O)N(CC(=O)O)Cc2ccc(OCCc3nc(-c4ccccc4)oc3C)cc2)cc1`, for which the efficacy in experiment [1] is -17%. The result in experiment [2], in experiment [3], in experiment [4], in experiment [5] and in experiment [6] was inactive.
Take `Cc1cc(O)c(C)c(C)c1O`: the efficacy in experiment [1] was -20.2%. The compound was called inactive in experiment [2], in experiment [3], in experiment [4], in experiment [5] and in experiment [6].
For `Oc1c(Cl)cc(Cl)cc1Sc1cc(Cl)cc(Cl)c1O`, in experiment [1], the efficacy was -26.7%. In addition, the half-maximal activity concentration (AC50) in experiment [2] was 11.2 µM (active); in experiment [3] it was 22.4 µM (active); in experiment [5] it was 22.4 µM (active). For the same compound, the call in experiment [4] was inactive.
Take `CCC(=O)Nc1ccc(O)cc1`: in experiment [1], the efficacy was -18.3%. Further, the result in experiment [2], in experiment [3], in experiment [4], in experiment [5] and in experiment [6] was inactive.
For `CC(C)(Cc1c[nH]c2ccccc12)NCC(O)COc1ccccc1C#N` (stereo not drawn), the efficacy in experiment [1] is 48.7%. The AC50 in experiment [2] is 35.5 µM (active); in experiment [3], 25.1 µM (active); in experiment [5] it was 25.1 µM (active). The call in experiment [4] was inactive.
As for `CCC1Nc2cc(Cl)c(S(N)(=O)=O)cc2S(=O)(=O)N1` (stereo not drawn), in experiment [1], the efficacy was -28.2%. Further, the compound was classed as inactive in experiment [2], in experiment [3], in experiment [4] and in experiment [5].
Turning to `O=C(NC(=O)c1c(F)cccc1F)Nc1cc(Cl)c(OC(F)(F)C(F)C(F)(F)F)cc1Cl` (stereo not drawn), the efficacy in experiment [1] was 43.9%. Moreover, the AC50 in experiment [2] was 17.8 µM (active); in experiment [3], 20 µM (active); in experiment [5] it was 20 µM (active). In addition, the compound was classed as inactive in experiment [4].
`C[C@]12CC[C@@H]3c4ccc(O)cc4CC[C@H]3[C@@H]1CCC2=O`: in experiment [1], the efficacy is 55%. In addition, the AC50 was 3.55 µM (active) in experiment [2], 10 µM (active) in experiment [3] and 10 µM (active) in experiment [5]. The compound was called inactive in experiment [4].
Consider `C#CC1(O)CC[C@H]2[C@@H]3CCC4=CCCC[C@@H]4[C@H]3CC[C@@]21C` (stereo partly drawn), for which the efficacy in experiment [1] was 7.54%. For the same compound, the AC50 in experiment [2], in experiment [3] and in experiment [5] was 22.4 µM (active) in each case. Further, the compound was classed as inactive in experiment [4].
Consider `CCCOc1ccccc1-c1nc2n[nH]nc2c(=O)[nH]1`, for which, in experiment [1], the efficacy is 11%. Besides, the result in experiment [2], in experiment [3], in experiment [4] and in experiment [5] was inactive.
As to `Nc1nc2ncc(CNc3ccc(C(=O)N[C@@H](CCC(=O)O)C(=O)O)cc3)nc2c(=O)[nH]1`, in experiment [1], the efficacy is 12.4%. The outcome in experiment [2], in experiment [3], in experiment [4], in experiment [5] and in experiment [6] was inactive.
For the compound `COC(=O)[C@H]1[C@H]2C[C@@H]3c4[nH]c5cc(OC)ccc5c4CCN3C[C@H]2C[C@@H](OC(=O)/C=C/c2ccc(O)c(OC)c2)[C@@H]1OC`, the efficacy in experiment [1] was -80.1%. The AC50 in experiment [2] was 3.55 µM (active); in experiment [3], 3.16 µM (active); in experiment [5], 3.16 µM (active). For the same compound, the call in experiment [4] was inactive.
Consider `COc1cc([C@H]2Oc3cc([C@H]4Oc5cc(O)cc(O)c5C(=O)[C@@H]4O)ccc3O[C@@H]2CO)ccc1O`, for which the efficacy in experiment [1] was 13.5%. For the same compound, the AC50 was 39.8 µM (active) in experiment [2] and 44.7 µM (active) in experiment [5]. Also, the outcome in experiment [3] and in experiment [4] was inactive.
Take `CC(C(=O)O)c1ccc(CC2CCCC2=O)cc1` (stereo not drawn): the efficacy in experiment [1] is 31.1%. For the same compound, the call in experiment [2], in experiment [3], in experiment [4], in experiment [5] and in experiment [6] was inactive.
In the case of `CC(=O)CCC(=O)O`, the efficacy in experiment [1] was 10.9%. Moreover, the result in experiment [2], in experiment [3], in experiment [4], in experiment [5] and in experiment [6] was inactive.
With `NC(N)=N/N=C/c1c(Cl)cccc1Cl`, the efficacy in experiment [1] was -12.6%. In addition, the AC50 in experiment [2], in experiment [3] and in experiment [5] was 28.2 µM (active) in each case. Further, in experiment [4], the result was inactive.
For the compound `O=C1Nc2ccccc2C1(c1ccc(O)cc1)c1ccc(O)cc1`, the efficacy in experiment [1] was -14%. For the same compound, the call in experiment [2], in experiment [3], in experiment [4], in experiment [5] and in experiment [6] was inactive.
As for `O=C(NCCc1c[nH]c2ccccc12)c1cccnc1`, the efficacy in experiment [1] was 15.6%. Further, the result in experiment [2], in experiment [3], in experiment [4], in experiment [5] and in experiment [6] was inactive.
As for `CCN(CC)C(=O)C1CN2CCc3cc(OC)c(OC)cc3C2CC1OC(C)=O` (stereo not drawn), the efficacy in experiment [1] is -20.8%. Further, the call in experiment [2], in experiment [3], in experiment [4], in experiment [5] and in experiment [6] was inactive.
For `CCc1oc2ccccc2c1C(=O)c1cc(Br)c(O)c(Br)c1`, in experiment [1], the efficacy was 16.5%. The call in experiment [2], in experiment [3], in experiment [4], in experiment [5] and in experiment [6] was inactive.
Regarding `CC[C@H](NC(C)C)[C@H](O)c1ccc(O)c2[nH]c(=O)ccc12`, the efficacy in experiment [1] was -13.2%. For the same compound, the call in experiment [2], in experiment [3], in experiment [4] and in experiment [5] was inactive.
With `CCCCC(CC)COC(=O)C(C#N)=C(c1ccccc1)c1ccccc1` (stereo not drawn), the efficacy in experiment [1] is 53.9%. Moreover, the call in experiment [2], in experiment [3], in experiment [4], in experiment [5] and in experiment [6] was inactive.
For the compound `CC1N=C(N)OC1c1ccccc1` (stereo not drawn), the efficacy in experiment [1] is 23.7%. Further, the AC50 in experiment [2] and in experiment [5] was 31.6 µM (active) each time. For the same compound, the result in experiment [3] and in experiment [4] was inactive.
For `CC1(C)O[C@@H]2C[C@H]3[C@@H]4C[C@H](F)C5=CC(=O)CC[C@]5(C)[C@H]4[C@@H](O)C[C@]3(C)[C@]2(C(=O)CO)O1`, in experiment [1], the efficacy is 23.9%. Moreover, the compound was classed as inactive in experiment [2], in experiment [3], in experiment [4], in experiment [5] and in experiment [6].
Regarding `CN(C)CCc1c[nH]c2ccccc12`, in experiment [1], the efficacy was -12.4%. Besides, in experiment [2], the AC50 was 35.5 µM (active). Besides, the result in experiment [3], in experiment [4] and in experiment [5] was inactive.
For the compound `C=C[C@@]1(C)CC(=O)[C@]2(O)[C@@]3(C)[C@@H](O)CCC(C)(C)[C@@H]3[C@H](O)[C@H](OC(C)=O)[C@@]2(C)O1`, the efficacy in experiment [1] was 10.9%. Also, the AC50 in experiment [2] is 10 µM (active). Also, the result in experiment [3], in experiment [4] and in experiment [5] was inactive.
For `CCc1cc(OC)c(C[C@H](C)N)cc1OC`, in experiment [1], the efficacy was 38.5%. Besides, the figures for the AC50 in experiment [2], in experiment [3] and in experiment [5] were 22.4 µM (active), 25.1 µM (active) and 25.1 µM (active), respectively. The call in experiment [4] was inactive.
Consider `CC1CC(=O)NN=C1c1ccc(NCC(C)(C)NCC(O)COc2cc(Cl)ccc2C#N)cc1` (stereo not drawn), for which the efficacy in experiment [1] was 42.4%. Further, the result in experiment [2], in experiment [3], in experiment [4], in experiment [5] and in experiment [6] was inactive.
As for `CCCCC1C(=O)N(c2ccccc2)N(c2ccccc2)C1=O`, the efficacy in experiment [1] is -25%. For the same compound, the result in experiment [2], in experiment [3], in experiment [4] and in experiment [5] was inactive.
`CN1CCN(c2cc3c(cc2F)c(=O)c(C(=O)O)cn3-c2ccc(F)cc2)CC1`: the efficacy in experiment [1] is 8.5%. Moreover, the result in experiment [2], in experiment [3], in experiment [4] and in experiment [5] was inactive.
